Screening results: PubChem, The Scripps Research Institute Molecular Screening Center
RTF Ca sens inh: cardiac RTF calcium sensitivity inhibitors, primary screen, biochemical, IANBD-TnC fluorescence, EC70 calcium. Troponin I, cardiac muscle (Homo sapiens) + Troponin T, cardiac muscle (Homo sapiens) + …. IANBD-labeled cardiac RTF, Ca2+ fluorescence. inhibition, % at 7.15 µM. 0.12% of 340,000 active;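 active = inhibition above the mean inhibition of all tested compounds plus 3 SD, cut at about 17% in these data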;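 also: assay run at fixed EC70 calcium of 1.6 mM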
IDE inh: human IDE inhibitors in live cells, primary screen, fluorescence polarization, HEK cells, FAbetaB substrate. Insulin-degrading enzyme (Homo sapiens), P14735. FAbetaB cleavage. inhibition, % at 5.59 µM. 0.41% of 320,000 active;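 active = percent inhibition above the average of all tested compounds plus 3 SD, set per screening campaign, cut at about 16% in these data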;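 also: IDE supplied by intact live HEK cells; FP after avidin binding of uncleaved biotin substrate so inhibition keeps polarization high; 0% = DMSO wells and 100% = 60 µM reference IDE inhibitor Ii1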
Target sequence (P14735 whole entry, looked up): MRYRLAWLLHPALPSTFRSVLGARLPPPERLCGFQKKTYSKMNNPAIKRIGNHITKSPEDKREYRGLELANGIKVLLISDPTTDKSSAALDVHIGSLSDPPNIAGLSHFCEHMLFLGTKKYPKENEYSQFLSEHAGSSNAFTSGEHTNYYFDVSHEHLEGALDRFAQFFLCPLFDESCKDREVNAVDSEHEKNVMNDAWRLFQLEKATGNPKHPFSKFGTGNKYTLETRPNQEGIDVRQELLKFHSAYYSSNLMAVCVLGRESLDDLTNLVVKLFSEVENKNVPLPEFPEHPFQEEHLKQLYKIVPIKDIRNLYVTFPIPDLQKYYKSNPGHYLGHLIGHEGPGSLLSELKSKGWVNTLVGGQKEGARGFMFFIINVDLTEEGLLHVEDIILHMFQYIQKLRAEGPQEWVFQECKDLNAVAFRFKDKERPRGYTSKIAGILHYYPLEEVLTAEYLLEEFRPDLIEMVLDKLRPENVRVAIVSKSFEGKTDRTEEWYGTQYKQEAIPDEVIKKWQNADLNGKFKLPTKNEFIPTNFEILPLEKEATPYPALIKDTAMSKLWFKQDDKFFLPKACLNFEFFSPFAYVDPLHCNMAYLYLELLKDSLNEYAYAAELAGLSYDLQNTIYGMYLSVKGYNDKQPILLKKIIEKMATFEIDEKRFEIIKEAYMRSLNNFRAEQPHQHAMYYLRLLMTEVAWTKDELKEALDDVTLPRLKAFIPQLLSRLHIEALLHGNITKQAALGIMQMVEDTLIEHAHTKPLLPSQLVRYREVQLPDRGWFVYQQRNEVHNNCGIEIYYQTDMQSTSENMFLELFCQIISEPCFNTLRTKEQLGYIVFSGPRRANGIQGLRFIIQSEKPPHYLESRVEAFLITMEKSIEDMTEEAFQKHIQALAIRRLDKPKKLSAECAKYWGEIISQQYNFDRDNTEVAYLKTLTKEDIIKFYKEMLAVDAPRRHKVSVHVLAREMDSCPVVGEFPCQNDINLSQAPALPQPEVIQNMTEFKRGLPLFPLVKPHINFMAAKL
IDE cell activ: human IDE activators in live cells, primary screen, fluorescence polarization, HEK cells, FAbeta-B substrate; Insulin-degrading enzyme (Homo sapiens), P14735; FAbeta-B cleavage; 0% vehicle, 100% cell-free pure enzyme wells; activation, % at 5.96 µM; 0.073% of 340,000 active; AID 493087, 2011;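 active = activation above the mean of all tested compounds plus 3 SD, set per screening campaign, cut at about 17% in these data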
RTF Ca sens act: cardiac RTF calcium sensitivity activators, primary screen, biochemical, IANBD-TnC fluorescence, EC20 calcium; 0.24% of 340,000 active; activation, % at 7.2 µM; AID 493008, 2010; Troponin I, cardiac muscle (Homo sapiens) + Troponin T, cardiac muscle (Homo sapiens) + …; IANBD-labeled TnC RTF fluorescence at EC20 calcium; 0% EC20 calcium, 100% full calcium;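 active = activation above the mean over all tested compounds plus 3 SD, cut at about 30% in these data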;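 also: rise in fluorescence read as greater calcium sensitivity of cardiac thin filaments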
IDE inh confirm: human IDE inhibitors in live cells, confirmation, fluorescence polarization, HEK cells, FAbetaB substrate | AID 435028, 2010 | 51% of 1,200 active | FAbetaB cleavage | inhibition, % at 5.59 µM | shares compounds with IDE inh;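 active = mean inhibition across triplicate wells above the cutoff set by the earlier primary insulin-degrading enzyme screen, cut at about 16% in these data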;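 also: 0% = DMSO wells and 100% = 60 µM reference IDE inhibitor Ii1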
HEK293 tox: cytotoxicity in HEK cells, cytotoxicity control for IDE inhibitor project, cell-based, luminescence; inhibition, % at 5.59 µM; shares compounds with IDE inh; HEK293 cytotoxicity, ATP luminescence; AID 449730, 2010; 28% of 1,200 active; in the data active = inhibition above about 22%;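 also: 0% = vehicle wells and 100% = reference cytotoxic drug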
IDE FP artifact: fluorescent or optically active artefacts, dose response, artefact control for IDE inhibitor project, biochemical, fluorescence polarization; shares compounds with IDE inh; FP counterscreen for fluorescent artifacts, IDE probe project; IC50, µM; 30 tested, under 10 active; AID 588718, 2011; call rule not given here
The depositor's hits bear a star; / = no result given. Most compounds without a hit are left out; they make up all but 0.71% or so of the library.

SMILES | RTF Ca sens inh | IDE inh | IDE cell activ | RTF Ca sens act | IDE inh confirm | HEK293 tox | others
CC1CC(=O)Nc2ccccc2N1C(=O)Cn1cnc2ccc(Br)cc2c1=O (configuration not stated) | -4.1 | / | 3.0 | -2.5 | / | /
COc1cccc(-c2noc(CCC(=O)NCCc3ccccc3)n2)c1 | -4.9 | -0.9 | -1.0 | 3.0 | / | /
C[C@H](CO)N1C[C@H](C)[C@@H](CN(C)C(=O)Nc2ccc3c(c2)OCO3)Oc2c(NC(=O)Nc3ccc(C(F)(F)F)cc3)cccc2C1=O | -16.5 | 1.4 | 3.1 | -9.2 | / | /
COc1ccc(CCNC(=O)CC(Cc2ccc(C)cc2)C(=O)O)cc1OC (configuration not stated) | -4.4 | -1.3 | 1.5 | 5.3 | / | /
O=c1onc(-c2ccccc2)c2ccccc12 | -0.8 | 16.4* | 9.3 | -0.1 | 6.5 | 2.6
COc1ccc(C2C(C(C)=O)=C(C)N=c3s/c(=C\c4cc(C)n(C)c4C)c(=O)n32)c(OC)c1 (configuration not stated) | -120.5 | 116.2* | -38.5 | 110.0* | 25.9* | 9.9
COc1ccccc1Nc1ccc(NC(=O)c2cccc([N+](=O)[O-])c2C)cc1 | 4.8 | 17.5* | 0.1 | -3.9 | 5.1 | 39.1*
Cc1cc(C)c2c(=O)n(CC(=O)Nc3ccc(Br)c(C)c3)sc2n1 | 0.8 | 61.0* | -50.6 | 0.3 | 19.2* | 21.8
CCCCCN(C(=O)CCC(=O)OCC(=O)N(C)c1ccccc1)c1c(N)n(CCCC)c(=O)[nH]c1=O | -15.3 | 0.4 | 2.2 | 2.8 | / | /
Cc1ccc(C)c(OCC(=O)NNC(=O)CSC(=S)N2CCCC2)c1 | -7.5 | 1.8 | -0.7 | 0.0 | / | /
O=C(COC(=O)C12CC3CC(CC(Cl)(C3)C1)C2)Nc1ccccc1 | -7.3 | 0.4 | 1.6 | -0.7 | / | /
CC[n+]1c(/C=C(\C)OC)sc2ccccc21 | 10.4 | / | 3.4 | -5.4 | / | /
Cc1ccc(N2CC(C(=O)N3CCC(C(=O)Nc4ccc(Br)cc4)CC3)CC2=O)cc1 (configuration not stated) | 1.3 | 17.4* | -6.7 | -6.4 | 7.3 | 12.2
Cc1cc(N2CCCC2)ccc1/C=C1\NC(=S)N(C)C1=O | -118.5 | 79.2* | -118.6 | 52.9* | 115.7* | 16.0
CN(C)c1ccc(/C=C(\C#N)C(=O)Nc2nc3c(s2)CCN(Cc2ccccc2)C3)cc1 | -66.8 | 38.1* | -27.6 | 83.1* | 57.8* | 11.0
C[C@H](CO)N1C[C@H](C)[C@@H](CN(C)Cc2ccc(Oc3ccccc3)cc2)Oc2c(NC(=O)c3ccncc3)cccc2C1=O | 6.1 | 23.7* | -14.4 | 0.0 | 7.3 | 24.3*
CCCCc1cc(=O)oc2cc(OCC(=O)Nc3ccccn3)ccc12 | -9.4 | 2.0 | 3.6 | 0.5 | / | /
C#CCOCCOCCOCCNc1nc(N2CCN(C(=O)CCCCCCCCCCNC(=O)[C@H](CO)n3cc(CCCSC)nn3)CC2)nc(N2CCN(C(=O)CCCCCCCCCCNC(=O)[C@H](CCCCN)n3cc(C[C@@H](C)CC)nn3)CC2)n1 | / | -2.4 | / | / | / | /
O=C(C1=C[C@H](C2CCCCC2)C[C@H](OCc2ccc(CO)cc2)O1)N1CCN(Cc2ccccc2)CC1 | 0.8 | 7.3 | 0.0 | -6.3 | / | /
CC(=O)c1cc2c(C)c(C(=O)c3ccccc3)oc2cc1O | 0.1 | 35.5* | -63.4 | 2.5 | 87.1* | 14.5
O=C1/C(=C/c2ccc(N3CCCC3)cc2)NC(=S)N1C1CC1 | -151.8 | 89.6* | -89.3 | 55.9* | 119.9* | 26.9*
O=C(NC(=S)NC12CC3CC(CC(C3)C1)C2)c1ccc(F)cc1 | / | 3.8 | / | / | / | /
Cc1ccc(Nc2cnn(C34CC5CC(CC(CC(=O)O)(C5)C3)C4)c(=O)c2Cl)cc1C | -1.9 | 31.7* | -23.9 | -1.8 | 24.8* | 8.7
O=C(Nc1ccc2oc(-c3cccnc3)nc2c1)c1ccc2c(c1)OCCO2 | 6.6 | 17.7* | -18.6 | 1.4 | 18.1* | 13.4 | IDE FP artifact=>54.7
C#CCOCCOCCOCCNc1nc(N2CCN(C(=O)CCCCCCCCCCNC(=O)[C@@H](CCSC)n3cc(CCO)nn3)CC2)nc(N2CCN(C(=O)CCCCCCCCCCNC(=O)[C@H]([C@@H](C)CC)n3cc(CCCCCN)nn3)CC2)n1 | / | -7.5 | / | / | / | /
SMILES | RTF Ca sens inh | IDE inh | IDE cell activ | RTF Ca sens act | IDE inh confirm | HEK293 tox | others
Nc1nc(-c2ccco2)c(-c2ccco2)s1 | 0.8 | 6.6 | -0.6 | -3.8 | / | /
COc1ccc(/C=C/C(=O)c2c(O)cc(C)oc2=O)c(OC)c1 | -16.0 | 19.9* | -8.6 | 11.0 | 1.6 | 19.2
CCn1c(=O)c(C(=O)CN2CCCc3ccccc32)c(N)n(Cc2ccccc2)c1=O | -67.1 | 36.6* | -3.8 | 31.5* | 10.3 | 16.6
Oc1c(Cl)cc(Cl)c2cccnc12 | -11.9 | / | 2.5 | -5.2 | / | /
CCCCCN(C(=O)CCC(=O)OCC(=O)c1ccc(C(C)CC)cc1)c1c(N)n(CCCC)c(=O)[nH]c1=O (configuration not stated) | -15.6 | 17.0* | -4.1 | -5.4 | 10.1 | 13.4
CCCCc1cc(=O)oc2c(C)c(OCC(=O)N3C[C@H]4C[C@@H](C3)c3cccc(=O)n3C4)ccc12 | -1.1 | 23.0* | -20.6 | 6.4 | 6.5 | 15.1
COc1cc(/C=C2\C(=O)N(C)C(=S)N2C)ccc1O | 6.2 | 19.0* | -8.2 | 3.2 | 31.0* | 11.9
O=C(NCC1(c2ccccc2)CCOCC1)c1cccs1 | -3.0 | 4.4 | 4.7 | -0.5 | / | /
Cc1ccc2nc(N3CCN(C)CC3)c(C#N)cc2c1 | -5.3 | -1.0 | -0.8 | 9.3 | / | /
CCOC(=O)/C(C#N)=C\C=C1C=CN(C)C=C1 | -76.4 | 51.6* | -38.0 | 58.6* | 38.4* | 11.3
Cc1c(C)c2ccc(OCC(=O)N3CCC[C@@H]3C(=O)O)c(C)c2oc1=O | -0.8 | 17.2* | 4.6 | 1.1 | 1.7 | 15.0
CCOc1ccc2[nH]c3c(N4CCN(c5ccccn5)CC4)ncnc3c2c1 | -8.2 | 25.0* | -29.9 | -0.7 | 7.5 | 25.9*
CCN(CC)c1ccc2c(c1)OC(N)=C(C#N)C2c1cccnc1 (configuration not stated) | -197.1 | 49.2* | -28.2 | 157.5* | 30.8* | 70.0*
COc1ccc(NC(=O)c2ccc(-c3ccccc3)cc2)cc1S(=O)(=O)N1CCOCC1 | -3.3 | 22.2* | -25.1 | 0.0 | 18.6* | 61.4*
c1ccc(C[n+]2csc3ccccc32)cc1 | -0.9 | 26.1* | -38.4 | 0.1 | 11.0 | 9.6
COc1cccc2[nH]c3c(N4CCc5ccccc5C4)ncnc3c12 | / | 1.9 | / | / | / | /
CCCC[n+]1c2ccccc2cc2ccccc21 | -1.1 | 16.1* | -9.6 | -2.6 | 6.3 | 40.2*
